Bioassay records from PubChem.
TIM10 inh – TIM10 yeast growth inhibition; S. cerevisiae TIM10 strain growth, BacTiter-Glo luminescence, 24 h; inhibition, % at 10 µM; hit rate 1.4% among 330,000;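 active = inhibition of 40% or more at the single tested concentration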;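 note: wild-type TIM10 isogenic control strain grown at permissive 25 °C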
V-ATPase pH – alters yeast V-ATPase proton transport. S. cerevisiae, pHLuorin cytosolic pH fluorescence. response, % at 10 µM. hit rate 0.37% among 350,000; in the data active = response mostly above about 7.3%, no sharp cut-off; inactive = mostly below about 5.4%; note: actives read high
tim10-1 inh – inhibits growth of tim10-1 mutant yeast; S. cerevisiae tim10-1 ts strain growth, BacTiter-Glo, 24 h; hit rate 2.2% among 330,000; inhibition, % at 20 µM;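 active = inhibition of at least 40%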;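 note: mutant grown at 25 °C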
tim23-1 inh – growth inhibitors of tim23-1 mutant yeast. hit rate 1.3% among 330,000. inhibition, % at 20 µM. S. cerevisiae tim23-1 growth, BacTiter-Glo luminescence, 24 h. AID 463212;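 active = growth inhibition of the mutant yeast at or above 50%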;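 note: temperature-sensitive mutant grown at 25 °C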
NALP3 yeast inh – blocks the NALP3 inflammasome reconstituted in yeast; Yeast reconstituted NLRP3/ASC/caspase-1, beta-gal luminescence, 24 h; hit rate 0.39% among 330,000; inhibition, % at 10 µM;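 active = inhibition of 50% or more; inactive = inhibition below 50%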
NALP1 yeast inh – NALP1 inhibition; S. cerevisiae NALP1/ASC/caspase-1 growth, X-gal OD620, 72 h; inhibition, % at 10 µM; hit rate 0.61% among 280,000; in the data active = inhibition mostly above about 24%, no sharp cut-off; inactive = mostly below about 32%
tim10 confirm – confirmation of TIM10 yeast growth inhibitors; AID 463215; shares compounds with TIM10 inh; S. cerevisiae tim10 strain growth, BacTiter-Glo luminescence, 24 h; inhibition, % at 10 µM; hit rate 63% among 4,600;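 active = inhibition of yeast growth at or above a set limit in either of two replicates at 10 µM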; note: this counterscreen used the strain with wild-type TIM10
Of the large screens only hits and unclear results are named; the others gave an inactive call (follow-up assays come after a bar, where shown). An excerpt weighted towards active compounds, which were near 4.2% of everything screened.

O=S(=O)(/N=C(/Nc1cccc2ccccc12)c1ccccc1)c1cccs1	TIM10 inh 43.1 | tim10 confirm inactive
CC(=O)c1ccc(NC(=S)Nc2ccc(Br)c(Cl)c2)cc1	TIM10 inh 42 | tim10 confirm inactive
COc1ccc(NC(=S)N2CCC(c3ccccc3)C2)cc1 (configuration not stated)	none
CCn1ncc(Br)c1C(=O)Nc1ccc(C(=O)OC(C)C)cc1	TIM10 inh 43.6 | tim10 confirm inactive
O=C(Cc1ccccc1)N/N=C/c1cc(Br)cc(Cl)c1O	TIM10 inh 45 | tim10 confirm 51
O=C(NCc1ccccn1)c1ccco1	none
CC1(NC(=O)N2CCCCC2)CCS(=O)(=O)C1 (configuration not stated)	none
Nc1c2c(nc3sc4c(c13)CCCC4)-c1ccccc1CC2	TIM10 inh 43 | tim10 confirm 41
c1ccc(N=Nc2ccc3cccccc2-3)cc1	none (no result: NALP1 yeast inh)
COc1ccc(C2=NN(C(=O)CCC(=O)O)C(c3ccc(Br)cc3)C2)cc1 (configuration not stated)	TIM10 inh 44.1 | tim10 confirm inactive
CCCOC(=O)c1ccc(Oc2cn[nH]c2-c2ccc(OCC)cc2O)cc1	none
COc1ccc(C2CC(C(F)(F)F)n3nc(C(=O)NCCCn4ccnc4)cc3N2)cc1OC (configuration not stated)	none
OCc1ccccc1N=c1ssnc1Cl	none (no result: V-ATPase pH)
COc1ccc(CN2CCC(C(=O)Nc3ccc(Oc4cccnc4)cc3)CC2)cc1	none
CCOCCn1c(COc2ccc(C)cc2)nc2ccccc21	none
COCCN(Cc1cc2c(C)cc(C)cc2nc1Cl)C(=O)c1ccccc1F	none
COc1ccc(NC(=S)NCCc2ccc(Cl)cc2)c(OC)c1	TIM10 inh 41 | tim10 confirm inactive
C=C(C)C1Cc2nc(N)nc(C)c2C1 (configuration not stated)	none
O=C(Nc1ccnn1C1CCN(C2CCCCC2)CC1)c1cccc(F)c1	none
CC(=O)Nc1cccc(NC(=O)CSc2nc(=O)n(Cc3ccccn3)c3c2CCC3)c1	TIM10 inh 96.7 (no result: NALP1 yeast inh) | tim10 confirm inactive
CCN=c1scc(-c2ccccc2)n1/N=C/c1ccccn1	TIM10 inh 45 | tim10 confirm inactive
CC(=O)Nc1ccccc1C(=O)C(=O)Nc1ccc(Cl)cc1	none
CCn1c(-c2cc(-c3cc(C)ccc3C)nc3ccccc23)n[nH]c1=S	none
COc1ccc(CNC(=S)N/N=C/c2ccc(OC)c(OC)c2)cc1	TIM10 inh 40.2 | tim10 confirm inactive
COc1ccc(N2C(=O)CC(Sc3nc(C)cc(C)c3C#N)C2=O)cc1 (configuration not stated)	TIM10 inh 41.7 | tim10 confirm 28.4
Oc1ccc(/C=N/NC(=S)Nc2cccnc2)cc1	none (no result: NALP1 yeast inh)
Fc1ccc(CNCC2CCCO2)cc1 (configuration not stated)	TIM10 inh 97 | tim10 confirm inactive
CCOc1ccc(CNC(=O)C2CCN(c3nnc(C)c4c(C)n(-c5ccc(C)cc5)nc34)CC2)cc1	none
O=C(Nc1nc(-c2cccs2)cs1)c1cccc(S(=O)(=O)N2CCCCC2)c1	TIM10 inh 42 | tim10 confirm 31
COc1ccc(C2C(C#N)=C3NC(=O)c4c(sc5c4CCCCC5)N3C3=C2C(=O)CC(C)(C)C3)cc1 (configuration not stated)	TIM10 inh 43.1 | tim10 confirm inactive
CC(=O)c1c(N2CCCCC2)nc(=S)n(-c2ccccc2)c1C	none (no result: V-ATPase pH)
CCN1C(=O)/C(=C/c2nc3ccccc3c(=O)n2-c2ccccc2)c2ccccc21	TIM10 inh 42.9 | tim10 confirm inactive
